30 compounds from the supplement of paper PMC13380429 can be followed below.

Assay [1] relates to Vero E6 infected with SARS-CoV-2. Description: morphology score (similarity to uninfected cells); higher = more like uninfected cells. Particulars: 24 h.
Assay [2] shares this test system. Description: SARS-CoV-2 infection rate relative to infected DMSO; higher = more infection, active = 60 or less. The note with it: 24 h.

The compound `Cc1cc(C)c(NC(=O)C2CC3CCC2C3)c(C)c1` (stereo not given) (10 µM) displayed a morphology score in assay [1] of -0.102. The SARS-CoV-2 infection rate in assay [2] is 102% (inactive).

On to `CC(C)(C)CC(=O)Nc1c(F)cc(C(=O)/N=c2\sccn2COP(=O)(O)O)cc1F` (10 µM), for which the morphology score in assay [1] worked out at 0.0762. In assay [2], the SARS-CoV-2 infection rate was 93.5% (inactive).

The compound `OCCN1CCN(CC/C=C2/c3ccccc3Sc3ccc(C(F)(F)F)cc32)CC1` [flupentixol] (10 µM) yielded a morphology score in assay [1] of 0.506. In assay [2], the SARS-CoV-2 infection rate was 79% (inactive).

In assay [1], `COc1cc2ncnc(Nc3ccc(Oc4ccccc4)cc3)c2cc1OC` [SRC-kinase-inhibitor-I] (0.833333 µM) had a morphology score of 0.0162. Besides, the SARS-CoV-2 infection rate in assay [2] is 110% (inactive).

Consider `CN1CCN(c2cc3c(cc2F)c(=O)c(C(=O)O)cn3-c2ccc(F)cc2)CC1` [difloxacin] (10 µM), for which the morphology score in assay [1] was -0.0785. The SARS-CoV-2 infection rate in assay [2] was 99.5% (inactive).

In assay [1], `Cc1nc2n(c(=O)c1CCN1CCC(c3noc4cc(F)ccc34)CC1)CCCC2O` (stereo not given) [paliperidone] (10 µM) came in with a morphology score of 0.08. In addition, the SARS-CoV-2 infection rate in assay [2] is 108% (inactive).

In assay [1], `CCc1ccc(/C=C/C(=O)Nc2ccc(C(C)=O)cc2)o1` [heclin] (10 µM) had a morphology score of 0.263. Further, the SARS-CoV-2 infection rate in assay [2] was 77% (inactive).

For the compound `COC(=O)C1=C(C)NC(C)=C(C(=O)OC2CCCN(Cc3ccccc3)C2)C1c1cccc([N+](=O)[O-])c1` (stereo not given) [benidipine] (10 µM), in assay [1], the morphology score was determined as 0.0303. Further, the SARS-CoV-2 infection rate in assay [2] was 102% (inactive).

`Oc1c(I)cc(I)c2cccnc12` [iodoquinol] (0.833333 µM) showed a morphology score in assay [1] of 0.155. Moreover, the SARS-CoV-2 infection rate in assay [2] was 99.5% (inactive).

Regarding `NNc1nncc2ccccc12` [hydralazine] (10 µM), the morphology score in assay [1] is -0.0789. Further, the SARS-CoV-2 infection rate in assay [2] was 104% (inactive).

Compound `CCN(CC)CCNC(=O)COc1ccc(OC)cc1` [mefexamide] (10 µM) returned a morphology score in assay [1] of 0.0556. In addition, the SARS-CoV-2 infection rate in assay [2] was 113% (inactive).

The compound `O=C(O)CCC(=O)c1ccc(-c2ccccc2)cc1` [fenbufen] (10 µM) registered a morphology score in assay [1] of -0.0471. Also, the SARS-CoV-2 infection rate in assay [2] is 104% (inactive).

Consider `CCN(CC)CCNc1ccc(CO)c2sc3ccccc3c(=O)c12` [hycanthone] (0.833333 µM), for which the morphology score in assay [1] was 0.244. Also, the SARS-CoV-2 infection rate in assay [2] is 82% (inactive).

Consider `N#Cc1cc(NC(=O)C(=O)O)c(Cl)c(NC(=O)C(=O)O)c1` [lodoxamide] (10 µM), for which the morphology score in assay [1] is -0.0976. In addition, in assay [2], the SARS-CoV-2 infection rate is 110% (inactive).

`O=S(=O)(F)Cc1ccccc1` [phenylmethylsulfonyl-fluoride] (10 µM) showed a morphology score in assay [1] of 0.191. For the same compound, in assay [2], the SARS-CoV-2 infection rate was 95% (inactive).

In assay [1], `NS(=O)(=O)Nc1ncnc(OCCOc2ncc(Br)cn2)c1-c1ccc(Br)cc1` (10 µM) returned a morphology score of 0.0685. Further, the SARS-CoV-2 infection rate in assay [2] was 120% (inactive).

On to `CNC1CCCN(c2c(F)cc3c(=O)c(C(=O)O)cn(C4CC4)c3c2OC)C1` (stereo not given) [balofloxacin] (10 µM), for which the morphology score in assay [1] was -0.103. Also, in assay [2], the SARS-CoV-2 infection rate is 104% (inactive).

For the compound `COc1cc2ncnc(Sc3nnc(C)s3)c2cc1OC` (10 µM), the morphology score in assay [1] turned out to be 0.403. The SARS-CoV-2 infection rate in assay [2] is 102% (inactive).

Turning to `COc1cc(C[C@H]2c3cc(OC)c(OC)cc3CCN2C)c(Oc2cc3c(cc2OC)-c2c(OC)c(OC)cc4c2[C@H](C3)N(C)CC4)cc1OC` [thaliblastine] (10 µM), the morphology score in assay [1] was 0.443. Besides, in assay [2], the SARS-CoV-2 infection rate is 30.5% (active).

The compound `CC[C@H]1OC(=O)[C@@](C)(F)C(=O)[C@H](C)[C@@H](O[C@@H]2O[C@H](C)C[C@H](N(C)C)[C@H]2O)[C@](C)(OC)C[C@@H](C)C(=O)[C@H](C)[C@H]2N(CCCCn3cc(-c4cccc(N)c4)nn3)C(=O)O[C@]12C` [solithromycin] (10 µM) showed a morphology score in assay [1] of 0.351. For the same compound, the SARS-CoV-2 infection rate in assay [2] is 104% (inactive).

On to `NCCCC[C@H](NC(=O)[C@@H](Cc1cc(Br)c(O)c(Br)c1)NC(=O)N1CCC(N2Cc3ccccc3NC2=O)CC1)C(=O)N1CCN(c2ccncc2)CC1` (10 µM), for which, in assay [1], the morphology score amounted to 0.0352. In addition, in assay [2], the SARS-CoV-2 infection rate was 110% (inactive).

Consider `Cc1ccc(-c2cc(C(F)(F)F)nn2-c2ccc(S(N)(=O)=O)cc2)cc1` [celecoxib] (10 µM), for which, in assay [1], the morphology score came to 0.193. Also, in assay [2], the SARS-CoV-2 infection rate is 102% (inactive).

In assay [1], `CCCCc1nn(-c2ccccc2C(F)(F)F)c(=O)n1Cc1ccc(-c2ccccc2S(=O)(=O)NC(=O)c2sccc2C)cc1` (10 µM) displayed a morphology score of 0.0872. Also, in assay [2], the SARS-CoV-2 infection rate was 104% (inactive).

In assay [1], `c1ccc2cc(C3=NCCN3)ncc2c1` (10 µM) registered a morphology score of 0.119. Further, in assay [2], the SARS-CoV-2 infection rate is 102% (inactive).

As to `O[C@@H](Cc1ccncc1)C(Cl)(Cl)Cl` (10 µM), the morphology score in assay [1] turned out to be 0.21. Also, in assay [2], the SARS-CoV-2 infection rate was 83.5% (inactive).

`COc1cc(-n2cnc3cc(-c4ccc(Cl)cc4)sc3c2=O)ccc1OCCN1CCCC1` (10 µM) had a morphology score in assay [1] of 0.52. Besides, the SARS-CoV-2 infection rate in assay [2] is 53% (active).

Regarding `CN1CCN(CC/C=C2/c3ccccc3Sc3ccc(S(=O)(=O)N(C)C)cc32)CC1` [thiothixene] (10 µM), the morphology score in assay [1] was 0.381. Moreover, the SARS-CoV-2 infection rate in assay [2] was 80.5% (inactive).

In assay [1], `CCCCCCCCCCCCCCCC(=O)C(F)(F)F` (10 µM) yielded a morphology score of 0.158. Besides, the SARS-CoV-2 infection rate in assay [2] was 97% (inactive).

Compound `CN1CCc2cc(Cl)c(O)cc2[C@@H](c2ccccc2)C1` (10 µM) showed a morphology score in assay [1] of 0.0172. The SARS-CoV-2 infection rate in assay [2] was 108% (inactive).

The compound `C[C@@H]1NC(=O)[C@@H]2CCCN2C(=O)[C@H](CC(N)=O)NC(=O)[C@@H]2CSSC[C@H](N)C(=O)N[C@H]3CSSC[C@H](NC1=O)C(=O)N[C@@H]([C@@H](C)O)C(=O)NCC(=O)N[C@H](C(=O)N[C@@H](Cc1ccc(O)cc1)C(=O)O)CSSC[C@H](NC(=O)[C@H](Cc1ccc(O)cc1)NC(=O)[C@H](CCC(=O)O)NC3=O)C(=O)N2` [linaclotide] (10 µM) had a morphology score in assay [1] of 0.0259. In assay [2], the SARS-CoV-2 infection rate was 106% (inactive).
